# Results reported in PubChem BioAssay (EPA / NIEHS).
# Values joined by “and” are separate entries in the source; they are usually repeats but may differ in a detail not shown here. Equal entries are not always repeated. Inconclusive results are not listed. Active and inactive are the calls of the source. How the source made its calls, unless noted: active means hit-call score of the fitted dose curve at least 0.9, where 1 is the maximum; inactive means score below 0.9.
# What was measured:
# [1] = ATG_M_61_XSP2: Attagene TRANS-FACTORIAL Multi-Species (XSP2) HepG2 Assay for M61 Transcription Factor (Internal Marker) (AID 2283835);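 further: active means a rise in signal above the DMSO baseline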
# In short: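 HepG2 cells transiently transfected with multiple GAL4-UAS reporter units; reporter mRNA measured 24 h after dosing by RT-PCR, fluorescent labelling and capillary electrophoresis. Medium contained 3 nM 6-alpha-fluorotestosterone and 1.5 nM norgestrel; internal marker, DMSO baseline.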
# [2] = ATG_XTT_Cytotoxicity_XSP2: Cytotoxicity Assessment in the Attagene TRANS-FACTORIAL Multi-Species (XSP2) HepG2 Assay (AID 2283837; active means hit-call score of the fitted dose curve at least 0.9, where 1 is the maximum)
# In short: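 HepG2 cells, transiently transfected with multiple reporter constructs, exposed to chemical for 24 h. Cell number assessed with XTT fluorescence read-out; loss of signal fitted relative to DMSO.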
# [3] = molecular target: human Thyroid hormone Receptor alpha (TRa), THRA (gene 7067) (UniProt P10827); assay: ATG_hTRa_XSP2: Attagene TRANS-FACTORIAL Multi-Species (XSP2) HepG2 Assay for human Thyroid hormone Receptor alpha (TRa) (AID 2283838; active means hit-call score of the fitted dose curve at least 0.9, where 1 is the maximum)
# human Thyroid hormone Receptor alpha (TRa), THRA (gene 7067), sequence (P10827 whole entry, looked up, the tested form may be a part): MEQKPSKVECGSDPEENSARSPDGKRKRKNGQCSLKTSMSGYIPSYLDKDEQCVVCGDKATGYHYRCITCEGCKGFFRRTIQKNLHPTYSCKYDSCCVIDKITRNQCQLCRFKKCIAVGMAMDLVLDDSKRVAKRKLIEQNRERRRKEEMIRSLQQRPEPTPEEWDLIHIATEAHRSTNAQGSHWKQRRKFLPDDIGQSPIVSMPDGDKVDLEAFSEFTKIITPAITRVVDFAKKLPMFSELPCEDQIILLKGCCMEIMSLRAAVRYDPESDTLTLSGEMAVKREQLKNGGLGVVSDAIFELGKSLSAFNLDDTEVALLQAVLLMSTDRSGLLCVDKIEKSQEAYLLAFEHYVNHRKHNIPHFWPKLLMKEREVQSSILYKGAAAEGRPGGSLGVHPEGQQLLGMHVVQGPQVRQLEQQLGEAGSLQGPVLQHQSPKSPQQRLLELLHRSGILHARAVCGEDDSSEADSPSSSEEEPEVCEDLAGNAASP
# In short: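 HepG2 cells transiently transfected with multiplexed GAL4-UAS reporter units and exogenous NR-GAL4 chimeras; 24 h chemical exposure with 3 nM 6-alpha-fluorotestosterone and 1.5 nM norgestrel present. Reporter mRNA measured by RT-PCR, FAM labelling, HpaI digestion, capillary electrophoresis; gain-of-signal versus DMSO.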
# [4] = CEETOX_H295R_11DCORT_noMTC: CeeTox H295R High-throughput Steroidogenesis Assay for 11-Deoxycortisol (11DCORT), maximum tolerated concentration (MTC) filtered results only (AID 2283911); settings: actives raise or lower the signal
# Protocol: CEETOX_H295R is a cell-based, multiplexed-readout assay that uses H295R, a human adrenal gland cell line, with measurements taken at 48 hours after chemical dosing in a 96-well plate.CEETOX_H295R_11DCORT_noMTC is one of 12 assay component(s) measured or calculated from the CEETOX_H295R assay (11 hormones and 1 viability assay). It is designed to make measurements of hormone induction, a form of inducible reporter, as detected with absorbance signals by HPLC-MS-MS technology. The concentrations for these components have not been pre-filtered for the maximum tolerated concentration (MTC) based on the MTT assay (_noMTC).Data from the assay component CEETOX_H295R_11DCORT_noMTC was analyzed into 1 assay endpoint. This assay endpoint, CEETOX_H295R_11DCORT_noMTC, was analyzed with bidirectional fitting relative to DMSO as the negative control and baseline of activity. […]
# Cell culture and media preparation procedures were conducted in accordance with OECD Test No. 456 guidelines, with minor modifications. […] For steroid quantification, media samples were shipped to OpAns, LLC (Durham, NC) on dry ice, and samples were thawed to room temperature prior to liquid-liquid extraction. […] Steroid hormones were separated by HPLC, eluted using a reverse phase C18 gradient with electrospray positive ionization, followed by quantification by tandem mass spectrometry (MS/MS). […]
# [5] = CEETOX_H295R_OHPREG_noMTC: CeeTox H295R High-throughput Steroidogenesis Assay for OH-Pregnenolone (OHPREG), maximum tolerated concentration (MTC) filtered results only (AID 2283912); settings: actives raise or lower the signal
# In short: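 H295R cells prestimulated 48 h with 10 uM forskolin, then exposed 48 h to compound (0.1% DMSO). 17alpha-hydroxypregnenolone in medium measured by MTBE extraction and HPLC-MS/MS; bidirectional fit vs DMSO, concentrations not MTT/MTC-filtered.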
smiles,measurement,setting,value
CN(CCOc1ccc(CC2SC(=O)NC2=O)cc1)c1ccccn1 (centres undefined),outcome,[1],inactive
O=c1cc(-c2ccccc2)oc2cc(O)cc(O)c12,outcome,[1],inactive
same,outcome,[2],inactive
same,AC50,[3],10.9 µM (active) and 7.51 µM (active)
O=C(Oc1ccccc1)c1ccc(O)cc1,outcome,[3],inactive
CC1CC(OC(=O)c2ccccc2O)CC(C)(C)C1 (centres undefined),outcome,[4],inactive
same,outcome,[5],inactive
Cc1ccc(C(C)C)cc1O,outcome,[4],inactive
same,outcome,[5],inactive
